In PubChem BioAssay (Tox21):
Results filed as inconclusive are left out. Active and inactive are the calls of the source. Unless noted, calls follow the shape of the full dose curve.

Key:
[1] = Nuclear factor erythroid 2-related factor 2/antioxidant responsive element (Nrf2/ARE) small molecule agonists: qHTS cell viability counter screen in human keratinocytes (AID 1919968; active = well fitted curve in the direction sought with a large enough effect in the repeat runs; an effect the other way counts as inactive or inconclusive; also: nearly all actives have a fitted effect of over 55% in size); conditions: KeratinoSens HaCaT ARE cells viability, CellTiter-Fluor, 24 h; series mostly up to 92.4 µM
Procedure, shortened: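 Measured as CellTiter-Fluor fluorescence, this readout tracks cytotoxicity in the same wells as the ARE-luciferase screen. HaCaT reporter cells (1,500/well) received compounds after a 5 h pre-incubation and were exposed for 23 h.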

[2] = Nuclear factor erythroid 2-related factor 2/antioxidant responsive element (Nrf2/ARE) small molecule agonists: luciferase reporter gene qHTS assay in human keratinocytes (AID 1919969); conditions: KeratinoSens HaCaT ARE-luciferase, luminescence, 24 h; series mostly up to 92.4 µM; also: nearly all actives have a fitted effect of over 35% in size
[3] = target: Gonadotropin-releasing hormone receptor (Homo sapiens) (UniProt P30968); test: Human gonadotropin-releasing hormone receptor (GnRHR) small molecule agonists, calcium flux assay in GnRHR-HEK293 cells (AID 1920063); conditions: calcium flux fluorescence, agonist mode; series mostly up to 57.6 µM; also: nearly all actives have a fitted effect of over 35% in size
Sequence of Gonadotropin-releasing hormone receptor (Homo sapiens) (P30968 whole entry, looked up): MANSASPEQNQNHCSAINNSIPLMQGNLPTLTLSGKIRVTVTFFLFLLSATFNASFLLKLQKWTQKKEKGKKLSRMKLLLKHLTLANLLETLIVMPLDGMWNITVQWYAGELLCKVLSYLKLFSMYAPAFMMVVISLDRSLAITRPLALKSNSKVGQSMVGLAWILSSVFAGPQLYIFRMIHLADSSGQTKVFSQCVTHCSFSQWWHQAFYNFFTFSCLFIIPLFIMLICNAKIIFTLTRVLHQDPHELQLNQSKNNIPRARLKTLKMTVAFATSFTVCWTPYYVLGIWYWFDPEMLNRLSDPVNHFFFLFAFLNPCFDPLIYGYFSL
Procedure, shortened: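 Fluorescence kinetics (480 nm excitation, 540 nm emission; 3 min, 1 s steps) report calcium mobilisation in human GnRHR-HEK293 cells in agonist mode. Dye incubation: 1 h, 37 C.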

[4] = target: KiSS-1 receptor (Homo sapiens) (UniProt Q969F8); test: Human kisspeptin (KISS1R) small molecule agonists, calcium flux assay in KISS1R-HEK293 cells (AID 1920064; active = well fitted curve in the direction sought with a large enough effect in the repeat runs; an effect the other way counts as inactive or inconclusive); conditions: KISS1R-HEK293, calcium flux fluorescence, agonist; series mostly up to 76.8 µM
Sequence of KiSS-1 receptor (Homo sapiens) (Q969F8 whole entry, looked up): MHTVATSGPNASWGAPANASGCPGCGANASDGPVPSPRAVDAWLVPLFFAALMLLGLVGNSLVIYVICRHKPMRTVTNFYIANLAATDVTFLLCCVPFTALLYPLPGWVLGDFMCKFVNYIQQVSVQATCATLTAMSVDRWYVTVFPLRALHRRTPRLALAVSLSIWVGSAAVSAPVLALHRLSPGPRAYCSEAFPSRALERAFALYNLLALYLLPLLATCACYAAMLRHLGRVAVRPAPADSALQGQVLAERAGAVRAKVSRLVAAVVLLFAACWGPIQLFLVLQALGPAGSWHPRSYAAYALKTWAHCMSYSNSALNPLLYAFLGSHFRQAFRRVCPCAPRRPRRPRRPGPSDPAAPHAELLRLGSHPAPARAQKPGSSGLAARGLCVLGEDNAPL
Procedure, shortened: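 Measures KISS1R agonism through calcium-sensitive dye fluorescence in stably transfected HEK293 cells, read for 3 min after pin-tool compound delivery; 15-point titrations in triplicate.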

[5] = G protein-coupled receptor (GPCR) small molecule agonists, calcium flux assay: HEK293 wild type cell line counter screen (AID 1920065); conditions: HEK293 WT calcium flux, fluorescence, agonist mode; series mostly up to 57.6 µM
Procedure, shortened: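 Readout: fluorescence at 480 nm excitation/540 nm emission, sampled at 1 s intervals for 3 min. Cells had been cultured 18 h, then dye-loaded 1 h at 37 C before compound or ATP addition.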

[6] = p53 small molecule agonists, cell-based qHTS assay with human liver microsomes (AID 1963577); conditions: HCT-116 p53RE-bla with human liver microsomes, ratio, 16 h; series mostly up to 66 µM
Procedure, shortened: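 p53RE-bla reporter cells were pre-incubated 5 h at 37 C, then treated with compounds plus human liver microsomes (0.5 mg/mL final) and NADPH (0.5 mg/mL final) for 16 h at 37 C. Beta-lactamase activity was read by LiveBLAzer fluorescence after 2 h at room temperature.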

[7] = p53 small molecule agonists, cell-based qHTS assay with rat liver microsomes (AID 1963578); conditions: HCT-116 p53RE-bla, beta-lactamase ratio, 16 h; series mostly up to 66 µM
Procedure, shortened: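 p53RE-bla cells were exposed to compounds together with rat liver microsomes (0.5 mg/mL final) and NADPH (0.5 mg/mL final) for 16 h at 37 C, then read by LiveBLAzer beta-lactamase fluorescence after 2 h at room temperature.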

[8] = p53 small molecule agonists, cell-based qHTS assay with rat liver microsomes: qHTS cell viability counter screen (AID 1963580); conditions: p53RE-bla HCT-116 + rat microsomes, ATP viability, 16 h; series mostly up to 66 µM; also: nearly all actives have a fitted effect of over 45% in size
Procedure, shortened: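 In HCT-116 cells carrying a p53 response element-bla reporter, compounds were metabolically activated in situ by rat liver microsomes with NADPH over 16 h. Cell ATP content then served as the cytotoxicity measure.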

[9] = p53 small molecule agonists, cell-based qHTS assay: qHTS cell viability counter screen (AID 1963581); conditions: p53RE-bla HCT-116 viability, ATP luminescence, 16 h; series mostly up to 66 µM; also: nearly all actives have a fitted effect of over 45% in size
Procedure, shortened: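 In the same plates used for the p53 bla reporter, HCT-116 cells given compounds for 16 h at 37 C received CellTiter-Glo; luminescence was recorded 30 min later at room temperature.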

[10] = p53 small molecule agonists, cell-based qHTS assay (AID 1963582; active = well fitted activation curve with a large enough effect in the signal ratio in the repeat runs, not every such curve was filed as active; the % refers to the signal ratio); conditions: HCT-116 p53RE-bla reporter, beta-lactamase FRET ratio, 16 h; series mostly up to 66 µM
Procedure, shortened: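 Compounds are pin-transferred in DMSO onto p53RE-bla cells and incubated 16 h at 37 C. The B/G FRET beta-lactamase substrate is then applied for 2 h at RT and fluorescence recorded.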

[11] = target: 5-hydroxytryptamine receptor 2A (Homo sapiens) (UniProt P28223); test: 5-hydroxytryptamine receptor 2A (HTR2A) small molecule antagonists, cell-based qHTS assay (AID 1963586); conditions: HTR2A-CHO cells, DOI-induced calcium flux, fluorescence; series mostly up to 61.5 µM; also: nearly all actives have a fitted effect of over 45% in size
Sequence of 5-hydroxytryptamine receptor 2A (Homo sapiens) (P28223 whole entry, looked up): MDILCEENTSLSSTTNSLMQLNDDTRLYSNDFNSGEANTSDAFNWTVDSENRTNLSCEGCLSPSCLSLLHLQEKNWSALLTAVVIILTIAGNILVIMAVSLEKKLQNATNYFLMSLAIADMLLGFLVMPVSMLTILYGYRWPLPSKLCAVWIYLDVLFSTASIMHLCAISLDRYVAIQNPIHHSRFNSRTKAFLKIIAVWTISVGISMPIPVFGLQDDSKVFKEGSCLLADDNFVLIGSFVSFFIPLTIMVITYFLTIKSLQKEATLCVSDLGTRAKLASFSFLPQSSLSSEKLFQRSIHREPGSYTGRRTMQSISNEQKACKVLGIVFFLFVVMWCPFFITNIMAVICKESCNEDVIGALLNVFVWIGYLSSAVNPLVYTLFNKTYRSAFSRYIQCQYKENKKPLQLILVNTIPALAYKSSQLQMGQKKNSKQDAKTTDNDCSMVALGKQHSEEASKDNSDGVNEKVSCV
Procedure, shortened: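 Antagonist-mode intracellular calcium assay: DOI (4 nM) added after 5 min compound pre-incubation at room temperature to dye-loaded HTR2A-CHO cells. Fluorescence followed for 3 min, sampled every second.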

[12] = target: 5-hydroxytryptamine receptor 2A (Homo sapiens) (UniProt P28223); test: 5-hydroxytryptamine receptor 2A (HTR2A) small molecule agonists, cell-based qHTS assay (AID 1963587); conditions: HTR2A-CHO cells, calcium flux fluorescence, agonist mode; series mostly up to 76.8 µM; also: nearly all actives have a fitted effect of over 30% in size
Procedure, shortened: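 HTR2A-CHO cells, plated 18 h at 37 C/5% CO2, dye-loaded 1 h at 37 C; compounds in DMSO added by pin tool (agonist mode). Intracellular calcium flux read as kinetic fluorescence on FDSS over 2 min at 1 s intervals.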

[13] = target: Muscarinic acetylcholine receptor M1 (Homo sapiens) (UniProt P11229); test: Cholinergic receptor muscarinic 1 (CHRM1) small molecule antagonists, cell-based qHTS assay (AID 1963588); conditions: CHRM1-CHO antagonist mode, calcium flux fluorescence; series mostly up to 61.5 µM; also: nearly all actives have a fitted effect of over 40% in size
Sequence of Muscarinic acetylcholine receptor M1 (Homo sapiens) (P11229 whole entry, looked up): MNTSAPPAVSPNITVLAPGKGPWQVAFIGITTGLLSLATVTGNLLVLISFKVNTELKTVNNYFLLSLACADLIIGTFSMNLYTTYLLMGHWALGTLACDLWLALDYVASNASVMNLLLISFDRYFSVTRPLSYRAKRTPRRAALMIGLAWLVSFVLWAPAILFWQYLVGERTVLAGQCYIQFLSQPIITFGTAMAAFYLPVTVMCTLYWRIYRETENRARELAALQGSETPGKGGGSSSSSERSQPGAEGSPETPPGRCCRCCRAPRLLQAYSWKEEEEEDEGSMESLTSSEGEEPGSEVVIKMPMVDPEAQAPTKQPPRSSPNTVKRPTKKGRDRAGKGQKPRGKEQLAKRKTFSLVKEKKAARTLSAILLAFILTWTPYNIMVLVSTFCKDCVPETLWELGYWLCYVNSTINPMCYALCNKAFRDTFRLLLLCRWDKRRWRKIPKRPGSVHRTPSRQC
Procedure, shortened: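 CHRM1-CHO calcium-flux assay, antagonist mode. Cells were seeded 18 h, dye-loaded 1 h at 37 C and given compound for 5 min at RT, then acetylcholine was added at 50nM. FDSS fluorescence was read 3 min; 15 concentrations, three runs.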

[14] = target: Muscarinic acetylcholine receptor M1 (Homo sapiens) (UniProt P11229); test: Cholinergic receptor muscarinic 1 (CHRM1) small molecule agonists, cell-based qHTS assay (AID 1963589); conditions: CHRM1-CHO cells, agonist mode, calcium flux fluorescence; series mostly up to 76.8 µM; also: nearly all actives have a fitted effect of over 35% in size
Procedure, shortened: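 Each compound was tested at 15 concentrations across three independent runs on dye-loaded CHO cells stably expressing human CHRM1, reading intracellular calcium fluorescence kinetically at 1 sec intervals.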

[15] = cAMP Responsive Elements (CRE) small molecule agonists, cell-based qHTS assay (AID 1963590); conditions: CRE-bla HEK293T, beta-lactamase FRET ratio, 3 h; series mostly up to 92.4 µM
Procedure, shortened: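 Cell line: CRE-bla HEK 293T; medium DMEM/10% dialyzed FBS/0.1 mM NEAA/1 mM pyruvate/25 mM HEPES; 3 h compound exposure; beta-lactamase FRET readout after 2 h substrate loading at RT.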

[16] = cAMP Responsive Elements (CRE) small molecule antagonists, cell-based qHTS assay (AID 1963591; active = well fitted inhibition curve with a large enough effect in the signal ratio in the repeat runs, not every such curve was filed as active; the % refers to the signal ratio); conditions: CRE-bla HEK293T, beta-lactamase FRET ratio; series mostly up to 92.4 µM
Procedure, shortened: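 Inhibition of NKH477-driven (0.25 uM final) CRE-beta-lactamase signal in HEK293T cells, 3 h compound exposure at 37 °C, detected by FRET substrate fluorescence.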

[17] = target: Beta-2 adrenergic receptor (Homo sapiens) (UniProt P07550); test: Adrenergic beta2 receptor (ADRB2) small molecule antagonists, cell-based qHTS assay (AID 1963592); conditions: CHO-ADRB2 cells, isoproterenol-stimulated cAMP HTRF ratio, 0.5 h; series mostly up to 92.4 µM; also: nearly all actives have a fitted effect of over 50% in size
Sequence of Beta-2 adrenergic receptor (Homo sapiens) (P07550 whole entry, looked up): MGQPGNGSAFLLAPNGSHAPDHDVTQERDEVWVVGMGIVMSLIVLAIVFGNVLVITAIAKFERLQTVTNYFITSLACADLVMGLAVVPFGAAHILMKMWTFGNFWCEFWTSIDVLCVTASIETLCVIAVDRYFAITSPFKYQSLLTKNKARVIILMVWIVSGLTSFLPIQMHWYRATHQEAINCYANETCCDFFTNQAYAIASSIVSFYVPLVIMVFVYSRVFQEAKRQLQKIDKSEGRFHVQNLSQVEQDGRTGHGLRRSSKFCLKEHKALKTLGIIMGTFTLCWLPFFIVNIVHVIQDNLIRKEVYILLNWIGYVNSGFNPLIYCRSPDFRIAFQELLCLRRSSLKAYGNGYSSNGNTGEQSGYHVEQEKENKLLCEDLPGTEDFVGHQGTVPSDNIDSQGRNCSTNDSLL
Procedure, shortened: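 Cells (CHO, stable ADRB2 overexpression) incubated 18-20hr at 37C; compounds added from DMSO; agonist mix (1nM isoproterenol, 100uM IBMX, 25uM Ro-20-1724) added; 0.5hr RT; d2-cAMP and anti-cAMP-cryptate added; 1hr RT; 665/615 nm read.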

[18] = target: D(2) dopamine receptor (Homo sapiens) (UniProt P14416); test: Dopamine D2 receptor (DRD2) small molecule agonists, cell-based qHTS assay (AID 1963594); conditions: HEK293-DRD2 cAMP HTRF, agonist mode, 30 min; series mostly up to 92.4 µM; also: nearly all actives have a fitted effect of over 35% in size; also: potency is read from the fitted curve at half-maximal effect
Sequence of D(2) dopamine receptor (Homo sapiens) (P14416 whole entry, looked up): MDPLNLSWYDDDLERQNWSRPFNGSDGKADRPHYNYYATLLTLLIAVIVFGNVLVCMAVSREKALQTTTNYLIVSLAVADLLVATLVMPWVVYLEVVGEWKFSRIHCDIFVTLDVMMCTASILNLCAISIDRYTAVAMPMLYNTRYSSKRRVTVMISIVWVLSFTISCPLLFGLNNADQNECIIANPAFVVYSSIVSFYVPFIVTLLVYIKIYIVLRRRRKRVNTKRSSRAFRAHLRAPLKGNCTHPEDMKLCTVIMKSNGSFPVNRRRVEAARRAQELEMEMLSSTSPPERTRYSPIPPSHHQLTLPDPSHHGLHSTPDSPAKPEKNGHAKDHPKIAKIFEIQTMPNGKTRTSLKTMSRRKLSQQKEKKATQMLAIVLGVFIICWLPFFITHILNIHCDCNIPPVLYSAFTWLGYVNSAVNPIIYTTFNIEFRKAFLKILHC
Procedure, shortened: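 HEK293 cells stably expressing DRD2 were cultured 24 h at 37 C, then given Ro20-1724 (0.1 mM final) and compounds for 10 min at room temperature. NKH477 (200nM) was then added for 30 min. cAMP was read by HTRF.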

[19] = target: D(2) dopamine receptor (Homo sapiens) (UniProt P14416); test: Dopamine D2 receptor (DRD2) small molecule antagonists, cell-based qHTS assay (AID 1963595; active = well fitted inhibition curve with a large enough effect in the signal ratio in the repeat runs, with a control signal flat; the % refers to the signal ratio); conditions: HEK293-DRD2 cAMP HTRF antagonist mode; series mostly up to 92.4 µM
Procedure, shortened: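 Human DRD2 antagonist qHTS measuring cAMP by HTRF. The cells are exposed to compound for 10 min, then to NKH477 (200 nM) and quinpirole (12 nM) for 30 min at RT, with Ro20-1724 (0.1 mM) present throughout.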

[20] = target: Beta-2 adrenergic receptor (Homo sapiens) (UniProt P07550); test: Adrenergic beta2 receptor (ADRB2) small molecule agonists, cell-based qHTS assay (AID 1963593); conditions: CHO-ADRB2 cells, cAMP HTRF, 30 min; series mostly up to 42.5 µM;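 also: CHO cells stably overexpressing human ADRB2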
Procedure, shortened: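 CHO cells stably over-expressing ADRB2 were plated overnight at 37C, then dosed with compounds plus a stimulation mix containing 100uM IBMX and 25uM Ro-20-1724 for 0.5hr at room temperature. cAMP was measured by HTRF competition, 1hr.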

Measured: Potency

C=C(C)C(=O)OCC1CCCO1 (stereo not given)
inactive: [1] | [2] | [3] | [4] | [5] | [6] | [7] | [8] | [9] | [10] | [11] | [12] | [13] | [14] | [15] | [16] | [17] | [18] | [19]

FC(F)(F)C(F)(F)C(F)(F)C(F)(F)C(F)(F)C(F)(F)C(F)(F)C(F)(F)Br
inactive: [1] | [2] | [3] | [4] | [5] | [6] | [7] | [8] | [9] | [10] | [11] | [12] | [13] | [14] | [15] | [16] | [17] | [18] | [19]

CC(=O)NO
inactive: [1] | [2] | [3] | [4] | [5] | [6] | [7] | [8] | [9] | [10] | [11] | [12] | [13] | [14] | [15] | [16] | [20] | [18] | [19]

CC(C)(C)c1ccccc1
inactive: [1] | [2] | [3] | [4] | [5] | [6] | [7] | [8] | [9] | [10] | [11] | [12] | [13] | [14] | [15] | [16] | [17] | [18] | [19]

CC(CCc1ccccc1)NCC(O)c1ccc(O)c(C(N)=O)c1 (stereo not given)
active: [18] 3.31 µM
inactive: [1] | [2] | [3] | [4] | [5] | [6] | [7] | [15] | [16] | [19]

Nc1nc(N)c(-c2ccccc2)s1
inactive: [1] | [2] | [3] | [4] | [5] | [6] | [7] | [8] | [9] | [10] | [11] | [12] | [13] | [14] | [15] | [16] | [18] | [19]
